Measurements published in the supplement of paper PMC3414501.

Key:
[1] = system: S. cerevisiae SK1 pCDA2-eGFP (USY613), sporulating; assay: CDA2-GFP sporulation assay sensitivity score (z-score vs DMSO controls); higher = stronger inhibition of sporulation, active = hit call of the paper;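 also: active if sensitivity score above 5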
[2] = system: S. cerevisiae NKY1551 his4x/his4B, sporulating; assay: HIS4 meiotic recombination assay sensitivity score (z-score vs DMSO controls); higher = stronger inhibition of sporulation/recombination, active = hit call of the paper;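 also: active if sensitivity score above 5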
[3] = system: S. cerevisiae AD1-9 (efflux-pump deficient), vegetative growth in YPD; assay: growth sensitivity score (doubling time z-score vs DMSO controls); higher = slower growth, strongly negative scores also mark growth inhibition (complete suppression), active = hit call of the paper
Outline: (§1)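 Rich medium in microtiter plates was seeded with Saccharomyces cerevisiae strains BY4741 and AD1-9 at an OD600 of 0.065, and compounds were added as a 1:100 dilution of DMSO stock. A Tecan GENios reader recorded optical density every 15 min for 24 hours, with eight solvent-only wells in each experiment. Average doubling time was the time to reach a set generation point divided by generation number. The growth sensitivity score was the compound mean minus the solvent-only mean, divided by the solvent-only standard deviation.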

[4] = system: S. cerevisiae BY4741 (wild-type), vegetative growth in YPD; assay: as above
Outline: as §1

CN1C(=O)CC[C@H]1c1cccnc1 [Cotinine] (stock concentration (mM, diluted 1:100): 10)
inactive: CDA2-GFP sporulation assay sensitivity score [1] -0.11 | HIS4 meiotic recombination assay sensitivity score [2] -1.15 | growth sensitivity score [3] 1.38 | growth sensitivity score [4] 0.49

CC1=C(C(=O)O)N2C(=O)[C@@H](NC(=O)[C@H](N)c3ccccc3)[C@H]2SC1 [Cephalexin monohydrate] (stock concentration (mM, diluted 1:100): 10)
inactive: CDA2-GFP sporulation assay sensitivity score [1] -1.64 | HIS4 meiotic recombination assay sensitivity score [2] -1.5 | growth sensitivity score [3] -0.53 | growth sensitivity score [4] 0.27

C=CC1=C(C(=O)O)N2C(=O)[C@@H](NC(=O)/C(=N\OCC(=O)O)c3csc(N)n3)[C@H]2SC1 [Cefixime trihydrate] (stock concentration (mM, diluted 1:100): 10)
inactive: CDA2-GFP sporulation assay sensitivity score [1] 2.05 | HIS4 meiotic recombination assay sensitivity score [2] -3.32 | growth sensitivity score [3] -1.39 | growth sensitivity score [4] -0.62

CC1(C)C[C@@H]1C(=O)N/C(=C\CCCCSC[C@H](N)C(=O)O)C(=O)O [Cilastatin] (stock concentration (mM, diluted 1:100): 9.4)
inactive: CDA2-GFP sporulation assay sensitivity score [1] -1.2 | HIS4 meiotic recombination assay sensitivity score [2] -0.68 | growth sensitivity score [3] -1.86 | growth sensitivity score [4] -0.97

CN(C)CCc1c[nH]c2ccc(C[C@H]3COC(=O)N3)cc12 [Zolmitriptan] (stock concentration (mM, diluted 1:100): 10)
inactive: CDA2-GFP sporulation assay sensitivity score [1] -0.81 | HIS4 meiotic recombination assay sensitivity score [2] 0.22 | growth sensitivity score [3] -1.29 | growth sensitivity score [4] -0.77

Oc1ccc(/C=C/c2cc(O)cc(O)c2)cc1 [Resveratrol] (stock concentration (mM, diluted 1:100): 10)
inactive: CDA2-GFP sporulation assay sensitivity score [1] 5.86 | HIS4 meiotic recombination assay sensitivity score [2] 1.16 | growth sensitivity score [3] -0.99 | growth sensitivity score [4] -0.21
